Experimental data published in PubChem BioAssay AID492948 (National Center for Advancing Translational Sciences (NCATS), 2010).
Results filed as inconclusive are left out. Active and inactive are the calls of the source. The call rests on the fitted dose curve; in most records, active means well fitted activation curve with a large enough effect; inconclusive means small, poorly fitted or top-dose-only effect; inactive means no such curve, though single readings can be large or run the other way.

Test: qHTS Assay for Agonists of the Relaxin Receptor RXFP1: V1B Hit Validation;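 further: counter-screen in HEK293 cells expressing V1B rather than RXFP1 for selectivity; nearly all actives have a fitted effect of over 65% in size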;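 on activation: cAMP accumulation with PDE4 inhibitor Ro 20-1724 present during compound exposure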
Conditions: HEK293 V1B cells, cAMP TR-FRET, 30 min; series mostly up to 115 µM
Excerpt: NIH Chemical Genomics Center [NCGC]
NIH Molecular Libraries Probe Production Centers Network [MLPCN]
Assay Submitter (PI): Alexander Agoulnik
The relaxin hormone is involved in the variety of biological functions in normal tissues and diseases. The role of relaxin is well-established in female reproduction and parturition, mammary gland and endometrial development, maintenance of myometrial quiescence during pregnancy. Relaxin signaling through its G protein-coupled receptor (GPCR) RXFP1 results in ECM remodeling through regulation of collagen deposition, cell invasiveness, proliferation and overall tissue homeostasis. […] Recombinant human relaxin (rhRlx) is currently being tested in clinical trials as a protective agent in congestive heart failure, in treating severe preeclampsia, and as an anti-fibrotic agent in systemic sclerosis.
Upon relaxin binding RXFP1 activation leads to the activation of adenylate cyclase (AC) via Gs. cAMP will activate PKA, which phosphorylates many signaling proteins. Thus, detection of cAMP increase is an easy and reliable indication of relaxin receptor activation. To screen for agonists of the relaxin receptor, a HEK293T cell line stably transfected with RXFP1 was used. RXFP1 activation was assayed by changes in cAMP levels as detected with a time-resolved fluorescence energy transfer (TR-FRET) cAMP detection kit.
This assay measures activation of a cell expressing […], another GPCR targeted by relaxin, to determine the selectivity of compounds for RXFP1.
NCGC Assay Protocol Summary:
This is a cell-based assay for cAMP second messenger response to screen for agonists of the RXFP2 receptor. The assay was conducted in the presence of a PDE4 inhibitor (Ro 20174). The cells were lysed and the cAMP levels were measured with a TR-FRET cAMP kit. Presence of cAMP in the cell lysate disrupts binding between the cryptate-labeled anti-cAMP and d2-labeled cAMP pair, leading to a decrease in the TR-FRET signal. Data were normalized to the controls for basal activity (buffer only) and 100% activity (29 nM porcine relaxin). The EC50 values were determined from concentration-response data modeled with the standard Hill equation
1536-well assay protocol for the HEK293 V1B cAMP assay:
(1) Add 3 ul HEK293 RXFP2 cell culture. 2000 cells/well in DMEM/F12, 10% FBS, 1x Pen/Strep (dispensed offline with MultiDrop Combi).
(3) Add 23 nl compounds in DMSO solution. Final concentration was 0.5 - 58 uM.
(4) Incubate 30 min at 37C, 5% CO2.
(5) Add 1 ul cAMP-d2 in lysis buffer (HTRF cAMP HiRange kit, CisBio).
(6) Add 1 ul anti-cAMP antibody-cryptate in lysis buffer (HTRF cAMP HiRange kit, CisBio).
(7) Incubate 30 min at room temperature.
(6) Detect the assay plate in a ViewLux plate reader (PerkinElmer) with Ex=320 nm, Em1=615 nm and Em2=665 nm.
Keywords: relaxin, RXFP1, RXFP2, G-protein coupled receptor, cAMP, agonist, high throughput screening, MLSMR, MLSCN, NIH Roadmap, qHTS and NCGC
Potency means the concentration at half of the fitted maximal effect.

Compound | Potency
COc1ccccc1NC(=O)CCCc1nnc2n(C)c(=O)c3sccc3n12 | 13.8 µM (active)
O=C(Nc1ccccc1C(=O)NCCc1ccc(O)cc1)c1ccco1 | inactive
Nc1cc2ccncc2c2ccccc12 | inactive
Cc1cc(C)nc(NS(=O)(=O)c2ccc(NC(=O)c3nn(-c4ccccc4)ccc3=O)cc2)n1 | 15.5 µM (active)
Cc1ccc(-n2c(=S)[nH]c3sc4c(c3c2=O)CCC4)cc1 | 6.15 µM (active)
Cc1cccc2cc(C#N)c(SCC(=O)NCc3cccs3)nc12 | 19.4 µM (active)
COC(=O)c1sc(N2C(=O)C(O)=C(C(=O)c3ccc(C)o3)C2c2ccc(F)cc2)nc1C (stereo not given) | 2.75 µM (active)
O=C(Nc1ccccc1C(=O)NCCc1ccccc1)c1ccco1 | inactive
CCCC(=O)Nc1ncnc2c1ncn2[C@@H]1O[C@@H]2OP(=O)(O)OC[C@H]2[C@H]1OC(=O)CCC | 0.868 µM (active)
CCC(Sc1ccc2nnc(-c3cccnc3)n2n1)C(=O)O (stereo not given) | 17.3 µM (active)
Nc1ncnc2c1ncn2C1OC(CO)C(O)C1O (stereo not given) | 9.77 µM (active)
COC(=O)c1c(N2C(=O)CC(Sc3ncccc3C(=O)O)C2=O)sc(C)c1C (stereo not given) | inactive
Nc1c(S(=O)(=O)O)cc(NC(=O)c2ccccc2)c2c1C(=O)c1ccccc1C2=O | inactive
CCOC(=O)CNC(=O)CSc1ccc2nnc(-c3cccnc3)n2n1 | inactive
CCN(CC)C(=O)c1cc(Cl)ccc1NC(=O)c1ccco1 | inactive
CN(C)CCCn1c(SCC(=O)Nc2nc(-c3cccc(Br)c3)cs2)nc2ccccc2c1=O | inactive
O=C(O)CNC(=O)c1ccccc1NC(=O)c1ccco1 | inactive
O=C(Nc1ccccc1C(=O)NCc1ccco1)c1ccccc1 | inactive
O=C(O)c1ccc(N2C(=O)c3cccc4cccc(c34)C2=O)cc1 | 74.9 µM (active)
CCCn1c(SCC(=O)Nc2ccc(NC(C)=O)cc2)nc2c1c(=O)n(C)c(=O)n2C | 38.9 µM (active)

Compound | Potency
COc1ccc(S(=O)(=O)N2CCOCC2)cc1NC(=O)CSc1nnc2ccccn12 | 3.88 µM (active)
COc1ccc(CN2C(=O)c3cccnc3C2=O)cc1S(=O)(=O)N1CCCCC1C (stereo not given) | 8.68 µM (active)
O=C(O)CCSc1ccc2ccccc2n1 | 6.15 µM (active)
Cn1c(N)c(C(=O)CSc2nn(-c3ccc(F)cc3)c(=S)s2)c(=O)n(C)c1=O | 19.4 µM (active)
O=C(O)c1cc(-c2ccco2)nc2ccc(Br)cc12 | 19.4 µM (active)
Cc1cc(C)nc(NS(=O)(=O)c2ccc(N3C(=O)c4ccccc4C3=O)cc2)n1 | 29.8 µM (active)
Brc1ccc(-c2nn3c(-c4ccco4)nnc3s2)o1 | 13.8 µM (active)
Cc1ccc(-c2ccc3nnc(SCC(=O)NCC4CCCO4)n3n2)cc1 (stereo not given) | inactive
O=C(Nc1cccc(C(F)(F)F)c1)c1ccccc1NC(=O)C1CCCCC1 | inactive
S=c1nc[nH]c2c1[nH]c1ccccc12 | 6.9 µM (active)
CC1CCCN(C(=O)COC(=O)CNC(=O)c2sc3ccccc3c2Cl)C1 (stereo not given) | 8.68 µM (active)
Brc1ccc2ncnc(NCc3cccnc3)c2c1 | 38.9 µM (active)
CN1C(=O)c2ccc(C(=O)Nc3ccc(Br)cn3)cc2C1=O | 21.8 µM (active)
O=C(Nc1ccccc1C(=O)Nc1ccc(F)cc1)c1ccco1 | inactive
O=C(Nc1ccccc1)c1ccccc1NC(=O)C1CCCCC1 | inactive
Cc1cccc(C(=O)Nc2ccccc2C(=O)NCc2ccco2)c1 | inactive
Cn1c(=O)c2sccc2n2c(CCCC(=O)NCc3ccco3)nnc12 | 34.6 µM (active)
CCN(CC)S(=O)(=O)c1ccc(N2CCOCC2)c(NC(=O)c2cc([N+](=O)[O-])ccc2Cl)c1 | inactive
COc1ccc(OC)c(CNC(=O)C2CCN(C(=O)N(C)C)CC2)c1 | inactive
CCc1cc2cc3c(cc2nc1SCC(=O)Nc1nccs1)OCO3 | 19.4 µM (active)
